ADAM10 inh = ADAM10 inhibition, QFRET primary screen; O14672; inhibition, % at 7 µM; AID 720582; recombinant ADAM10, EDANS/DABCYL FRET peptide cleavage, 3 h; 370,000 tested, 0.62% active;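 active = inhibition above a per-campaign cutoff equal to the mean of compounds falling between control-based bounds plus 3 SD, cut at about 20% in these data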;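 note: 0% = DMSO wells while the 100% control is not disclosed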
AHR activator = human AHR activation; P35869; AHR-responsive luciferase reporter cells, luminescence; activation, % at 5 µM; 320,000 tested, 2.5% active; AID 2796; in the data active = activation above about 47%;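 note: 0% = vehicle wells and 100% = reference agonist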
Target sequence (P35869 whole entry, looked up): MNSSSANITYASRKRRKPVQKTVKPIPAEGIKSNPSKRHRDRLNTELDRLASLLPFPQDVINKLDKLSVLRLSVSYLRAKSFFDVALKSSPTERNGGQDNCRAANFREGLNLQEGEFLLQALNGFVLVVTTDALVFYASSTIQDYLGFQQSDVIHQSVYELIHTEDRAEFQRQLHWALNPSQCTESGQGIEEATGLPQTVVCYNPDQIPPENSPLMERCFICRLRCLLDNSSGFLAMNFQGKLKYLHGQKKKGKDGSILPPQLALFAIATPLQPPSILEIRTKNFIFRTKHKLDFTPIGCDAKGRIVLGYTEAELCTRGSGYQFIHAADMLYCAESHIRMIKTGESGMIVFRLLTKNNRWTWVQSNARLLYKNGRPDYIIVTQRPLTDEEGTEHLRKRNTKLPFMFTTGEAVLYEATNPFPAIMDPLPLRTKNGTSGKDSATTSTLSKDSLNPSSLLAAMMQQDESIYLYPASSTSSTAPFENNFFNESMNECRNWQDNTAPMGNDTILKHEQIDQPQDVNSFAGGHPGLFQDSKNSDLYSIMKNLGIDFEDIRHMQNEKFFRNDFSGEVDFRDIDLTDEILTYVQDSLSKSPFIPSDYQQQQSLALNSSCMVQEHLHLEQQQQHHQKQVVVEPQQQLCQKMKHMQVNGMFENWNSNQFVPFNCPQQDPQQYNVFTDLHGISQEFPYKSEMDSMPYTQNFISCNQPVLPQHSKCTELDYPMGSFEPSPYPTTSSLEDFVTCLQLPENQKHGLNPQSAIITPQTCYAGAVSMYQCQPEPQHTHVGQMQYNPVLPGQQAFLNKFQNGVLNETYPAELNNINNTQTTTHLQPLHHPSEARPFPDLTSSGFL
rCAG RNA binder = r(CAG) repeat RNA binding; TO-PRO-1 dye displacement fluorescence; 370,000 tested, 1.3% active; inhibition, % at 3 µM; AID 651821;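 active = inhibition above the plate cutoff, the mean of all test compounds on that plate plus 3 SD, cut at about 35% in these data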;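 note: 0% = DMSO alone and 100% = 100 µM mitoxantrone as full dye displacement; higher means more dye released from RNA so lower well fluorescence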
ADAM17 inh = inhibits human ADAM17. 370,000 tested, 0.83% active. P78536. recombinant ADAM17, EDANS/DABCYL FRET peptide cleavage. inhibition, % at 6.95 µM;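 active = inhibition above the mean of compounds lying between control limits plus 3 SD, set per campaign, cut at about 8.5% in these data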;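 note: 0% = DMSO-only wells as the low control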
GRIN3A LBD mod = modulates the human NR3A ligand-binding domain; AID 1259313; 340,000 tested, 2.5% active; NR3A LBD differential scanning fluorimetry, Tm shift; 0% = protein alone, 100% = glycine-bound protein; Tm shift relative to glycine control, % at 25 µM;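 active = melting temperature shift of at least 10% of the positive control shift, at one fixed dose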
KLK7 zymogen act = proKLK7 (human) activation, primary screen. P49862. purified proKLK7, EDANS-DABCYL substrate fluorescence; 100% is mature enzyme control, 0% vehicle. activation, % at 7 µM. 370,000 tested, 0.9% active;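 active = activation above the mean of all tested compounds plus 3 SD, computed per campaign excluding outliers beyond control limits, cut at about 13% in these data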
* = called active by the depositor. The list is not random: actives were taken first. Their share in the collection is about 7%.

C=CCn1c2ccccc2n2nc(C)c(=O)nc12 was read as ADAM10 inh -248, AHR activator 5, rCAG RNA binder -2, ADAM17 inh -57, GRIN3A LBD mod 1 and KLK7 zymogen act 4.
For C/C(CCc1oc2ccc(Cl)cc2c1-c1ccc(C)o1)=N\O the results were ADAM10 inh -8, AHR activator 29, rCAG RNA binder 11, ADAM17 inh -1, GRIN3A LBD mod 0 and KLK7 zymogen act 1.
Screening Cc1cccc(Cn2nc(C(C)(C)C)cc2C(=O)Nc2ccc(F)cc2)c1 returned ADAM10 inh 25*, AHR activator -1, rCAG RNA binder -2, ADAM17 inh 9.0*, GRIN3A LBD mod 0 and KLK7 zymogen act 0.
`COc1ccc(C2=NOC(Cn3nc(-c4ccccc4)cc3C(=O)NCc3ccccc3OC)C2)cc1` (stereo not given) gave ADAM10 inh 3, AHR activator 4, rCAG RNA binder 1, ADAM17 inh 2, GRIN3A LBD mod 25* and KLK7 zymogen act 0.
Screening Cc1c(C(=O)Nc2ccc3c(c2)OCO3)oc2ccccc12 returned ADAM10 inh 2, AHR activator 76*, rCAG RNA binder 3, ADAM17 inh 5, GRIN3A LBD mod 1 and KLK7 zymogen act 1.
For COc1ccccc1C(=O)n1ccc2ccc(-c3ccc4ccn(Cc5ccccc5)c4c3)cc21 the results were ADAM10 inh -221, rCAG RNA binder 9, ADAM17 inh -41 and KLK7 zymogen act -25.
`COc1ccc(/C=C2\SC(=Nc3ccccc3OC)NC2=O)cc1` gave ADAM10 inh 5, AHR activator 5, rCAG RNA binder 17, ADAM17 inh 2, GRIN3A LBD mod -1 and KLK7 zymogen act -1.
Cc1ccc(S(=O)(=O)n2c3ccc(Cl)cc3c3nc(C)sc32)cc1 was read as ADAM10 inh 0, rCAG RNA binder 7, ADAM17 inh -3, GRIN3A LBD mod 27* and KLK7 zymogen act 0.
`C=C(C)C1CC=C(C)/C(=N\NC(=S)Nc2ccc(C)cc2)C1` (stereo not given) gave ADAM10 inh 7, AHR activator 48*, rCAG RNA binder 9, ADAM17 inh 6, GRIN3A LBD mod -2 and KLK7 zymogen act 0.
`COC(=O)[C@]12C[C@H](CC(=O)N3CCCCC3)C(=O)N(CCC3=CCCCC3)C1=C[C@H](C(C)C)O[C@@H]2C1CC1` gave ADAM10 inh 4, rCAG RNA binder -1, ADAM17 inh -6 and KLK7 zymogen act 0.
For CCN(Cc1ccncc1)C(=O)c1cc(COc2c(F)cccc2F)on1 the results were ADAM10 inh -9, AHR activator 8, rCAG RNA binder -8, ADAM17 inh -5, GRIN3A LBD mod 32* and KLK7 zymogen act 0.
COc1ccc(NC(=O)N2CCC(c3nc(-c4cccs4)no3)CC2)cc1 was read as ADAM10 inh 3, AHR activator 60*, rCAG RNA binder -6, ADAM17 inh -3, GRIN3A LBD mod -1 and KLK7 zymogen act 0.
Screening Cc1ccc(NS(=O)(=O)c2ccc(NC(=O)c3cccs3)cc2)cc1 returned ADAM10 inh 9, AHR activator 3, rCAG RNA binder 7, ADAM17 inh 4, GRIN3A LBD mod 20* and KLK7 zymogen act 0.
Screening COc1ccccc1[C@H]1C(c2ccccc2)=NN(c2ccccc2)[C@@H]1CO returned GRIN3A LBD mod 2.
Screening N#CC1=C(N)Nc2ncnn2C1c1ccccc1 (stereo not given) returned AHR activator 4.
For CC(C)CNC(=O)c1cccc(NC(=O)c2ccc(NC(=O)c3ccco3)cc2)c1 the results were ADAM10 inh -17, AHR activator -3, rCAG RNA binder -2, ADAM17 inh -11, GRIN3A LBD mod 23* and KLK7 zymogen act 6.
For CN1CCCCC(NC(=O)c2ccc(F)cc2)C1=O (stereo not given) the results were ADAM10 inh -1, rCAG RNA binder 2, ADAM17 inh -2 and KLK7 zymogen act 1.
`CCOC(=O)Cn1cc(CN2C(C(=O)OC)CN(C3CCCC3)CCS2(=O)=O)nn1` (stereo not given) gave ADAM10 inh 6, rCAG RNA binder 3, ADAM17 inh 5 and KLK7 zymogen act -1.
Cc1cc2oc(C(=O)Nc3ccc(S(=O)(=O)N4CCCC(C)C4)cc3)cc(=O)c2cc1Cl (stereo not given) was read as ADAM10 inh -8, AHR activator 3, rCAG RNA binder 3, ADAM17 inh -3, GRIN3A LBD mod 14* and KLK7 zymogen act 0.
For Oc1ccccc1-c1cc(-c2ccccc2)no1 the results were ADAM10 inh 6, AHR activator 43, rCAG RNA binder 8, ADAM17 inh -2, GRIN3A LBD mod 19* and KLK7 zymogen act -2.
Screening Cc1noc(C)c1S(=O)(=O)N1CCCc2nc(-c3ccccc3)ccc21 returned ADAM10 inh -3, rCAG RNA binder 2, ADAM17 inh -3 and KLK7 zymogen act 0.
For COc1ccc(CN2CN3Cc4cc(F)ccc4C3CS2(=O)=O)cc1 (stereo not given) the results were ADAM10 inh 1, rCAG RNA binder 1, ADAM17 inh 1 and KLK7 zymogen act 0.
Screening Brc1csc(/C=N/Nc2nc3ccccc3s2)c1 returned ADAM10 inh 5, AHR activator 100*, rCAG RNA binder 15, ADAM17 inh -1, GRIN3A LBD mod 22* and KLK7 zymogen act -7.
For CC(=O)Nc1ccc2c(c1)Cc1cc(N3C(=O)C=CC3=O)ccc1-2 the results were ADAM10 inh -13, rCAG RNA binder 8, ADAM17 inh -3, GRIN3A LBD mod 24* and KLK7 zymogen act 0.
COc1ccc2[nH]cc(C(=O)NCCc3ccccc3)c(=O)c2c1 was read as ADAM10 inh -4, AHR activator 74*, rCAG RNA binder -1, ADAM17 inh -3, GRIN3A LBD mod 1 and KLK7 zymogen act 1.
Screening O=C1CCC[C@H]2C[C@H](NCc3cccc(F)c3)CC[C@]23CCCN13 returned ADAM10 inh -12 and ADAM17 inh -5.
OCC[C@@H]1C[C@H](O)[C@@H](O)[C@]2(CCCO2)O1 was read as ADAM10 inh 8, AHR activator 4, rCAG RNA binder 1, ADAM17 inh 2, GRIN3A LBD mod 0 and KLK7 zymogen act 0.
For CC(C)n1c(NCc2nc3ccccc3n2C)nc2ccccc21 the results were ADAM10 inh -2, AHR activator 15, rCAG RNA binder -6, ADAM17 inh -5, GRIN3A LBD mod -2 and KLK7 zymogen act 0.
For CC(C)c1cc(C(N)=O)c(NC(=O)c2cccc(COc3ccc(Cl)cc3)c2)s1 the results were ADAM10 inh -6, AHR activator -3, rCAG RNA binder 16, ADAM17 inh -6, GRIN3A LBD mod 16* and KLK7 zymogen act -24.

Screening data: PubChem, several laboratories
